Consider 92 compounds from PubChem BioAssay AID1347056 (Sanford-Burnham Center for Chemical Genomics, 2019).

Several values for one entry are separate records, joined by “and”; a condition that tells them apart may be missing. Equal values may be shown once. In all, about 360,000 compounds went through this assay and about 3,600 (1%) were called active. For the sample, actives were picked, then their nearest neighbours and some compounds at random. Values without a mark were called inactive.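 How the source made its calls: active means compounds whose plate-normalised and pattern-corrected inhibition of the luciferase reporter signal at the single screening dose is 50% or more; inactive means the rest.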

This assay in a line: inhibitors of TROY-driven NF-kB signaling, primary screen, Q293 LMP1-TROYcd cells, NF-kB luciferase, uHTS (AID 1347056). Conditions: Q293 LMP1-TROYcd NF-kB luciferase reporter, 4 h; at 10 µM; stronger effect = higher value.
Turning to `O=C1/C(=C\c2ccc([N+](=O)[O-])cc2)CS(=O)(=O)C/C1=C/c1ccc([N+](=O)[O-])cc1`, the inhibition is 75% (active). As to `COc1ccc(-c2oc(/N=C/N3CCCC3)c(C#N)c2-c2ccc(OC)cc2)cc1`, the inhibition was -5.76%.

For the compound `O=[N+]([O-])/C=C/c1ccc2c(ccn2Cc2ccccc2)c1`, the inhibition is 81.4% (active).

For the compound `CSc1nnc(NC(=O)c2nc(S(=O)(=O)Cc3ccc(C)cc3)ncc2Cl)s1`, the inhibition is -5.7%. With `CN1CCN(S(=O)(=O)c2cccc(C(=O)Nc3sccc3C#N)c2)CC1`, the inhibition was -0.51%. With `COc1ccc(N2CCN(C(=O)CNC(=O)c3ccc(C(C)(C)C)cc3)CC2)cc1`, the inhibition was -17.8%. `CCCCC(=O)Nc1ccc2c(c1)C(=O)NC2=O`: the inhibition was 10.3%.

Consider `COc1ccc(C)cc1S(=O)(=O)NCCc1ccccc1`, for which the inhibition was 10.5%.

`Cc1nnc(SC(C(=O)Nc2cc(Cl)cc(Cl)c2)c2ccccc2)[nH]c1=O` (configuration not stated): the inhibition was 54.4% (active). Take `COc1ccc(-n2ncc3c(N4CCCc5ccccc54)ncnc32)cc1`: the inhibition was 62.1% (active). The same measure for `O=C(COC(=O)c1ccc(O)cc1O)c1ccc2c(c1)OCCO2`: 1.99%; for `CC1CCCN(C(=O)CN2C(=O)c3ccccc3S2(=O)=O)C1` (configuration not stated): 58.2% (active); for `O=C(NC1CC1)c1ccc(-c2ccccc2)cc1`: -40.9%.

With `CCOc1cc(/C=N/NC(=O)OC)ccc1OCCSc1ccc(Cl)cc1`, the inhibition is 14.9%. Take `CCOC(=O)C(C)n1nc(-c2ccccc2)c2ccccc2c1=O` (configuration not stated): the inhibition is 7.19%. In the case of `O=C(Cn1[nH]c(=O)c2ccccc2c1=O)Nc1cccc(-c2nnc3n2CCCCC3)c1` it was 18.8%; in that of `CCCCCn1nnnc1C1c2ccccc2C(=O)N1Cc1ccco1` (configuration not stated), -7.23%. In the case of `COC(=O)Cn1c(=NC(=O)c2cc(OC)c(OC)c(OC)c2)sc2cc(OC)ccc21` it was 3.88%; in that of `COc1cccc(C(=O)OCc2cc(=O)oc3c(C)c(C)ccc23)c1OC`, 54.5% (active). On to `O=C(/C=C/c1ccc(Cl)cc1)N1CCN(c2ccccc2[N+](=O)[O-])CC1`, for which the inhibition was 9.62%.

For `COc1ccccc1C(=O)NC(=S)Nc1ccc(N2CCOCC2)cc1`, the inhibition is 30.2%.

Turning to `CC(=O)c1ccc(NC(=O)C(C)OC(=O)c2ccc(NS(=O)(=O)c3ccc4[nH]c(=O)[nH]c4c3)cc2)cc1` (configuration not stated), the inhibition is -12.5%. In the case of `Cc1cccc(C(=O)Nc2ccccc2-c2nnn(CC(=O)Nc3ccc4c(c3)OCCO4)n2)c1`, the inhibition is 6.18%. As to `COc1ccc(OC)c(CCNC(=O)CCn2ccc3cc(S(=O)(=O)N4CCCC4)ccc32)c1`, the inhibition is -2.42%. The same measure for `COc1ccccc1N=Cc1c(O)c2ccccc2oc1=O`: 68.1% (active); for `O=C(Cc1ccc(Cl)cc1)NC1CCS(=O)(=O)C1` (configuration not stated): 3.91%; for `O=C(N=C1SC2CS(=O)(=O)CC2N1Cc1ccccc1)c1ccccc1` (configuration not stated): -0.57%.

For the compound `O=C(/C=C/Sc1ncn[nH]1)c1ccc(Cl)cc1`, the inhibition is 66% (active). Consider `C=CCn1c2c(c3ccccc31)CCC2`, for which the inhibition was -7.49%.

As for `CN1CCN(CCCNC(=O)c2ccc(/C=C3\Oc4ccccc4N(Cc4ccc(Cl)cc4)C3=O)cc2)CC1`, the inhibition is 80.6% (active).

With `Nc1ccc(-n2nncc2-c2ccco2)cc1`, the inhibition is -12.6%. With `COc1ccc(OC)c(Nc2nc3ccccc3n3cnnc23)c1`, the inhibition is -14.2%.

Turning to `O=C(NCc1ccc(F)cc1)c1cc(C2CCCCN2C(=O)c2cccs2)on1` (configuration not stated), the inhibition was -13.9%.

In the case of `CCCCN1C(=S)NC[C@@H]1C(C)CC` (some centres not stated), the inhibition was -3.76%. In the case of `CC(C)(C)OC(=O)NCCCCCC(=O)N/N=C/c1coc2ccccc2c1=O`, the inhibition is -22.3%. In the case of `O=C(CNCc1ccc(F)cc1)Nc1ccccc1-c1ccccc1` it was 25.9%; in that of `COc1cccc(N2C(=O)CC(N3CCc4ccccc4C3)C2=O)c1` (configuration not stated), 2.65%. On to `Cc1ccc(CC(=O)Nc2cccc(C#N)c2)cc1`, for which the inhibition is 5.18%.

For `CC(=O)c1ccc(-c2cnc3c(NC=O)cc(-c4cccc(NS(C)(=O)=O)c4)cn23)cc1`, the inhibition was 22.6%.

`Cc1ccc(S(=O)(=O)N(C)C)cc1NC(=O)C(C)OC(=O)c1ccc2ccccc2n1` (configuration not stated): the inhibition is -2.57%. As to `COc1ccc(-c2nc3ccc(Br)cn3c2Cc2ccc(C)cc2)cc1OC`, the inhibition was -36.6%. For `CSc1ccccc1C(=O)Nc1cccc(C(C)=O)c1`, the inhibition was 8.76%. Take `CCOc1cc(/C=C(/C#N)c2ccc(Cl)cc2)cc(Cl)c1OCC(=O)O`: the inhibition was 70.8% (active).

In the case of `CC1(C)Cc2c(sc(NC(=O)C(=O)NCC3CCCO3)c2C(=O)O)CO1` (configuration not stated), the inhibition was -13.6%. Consider `CC(C)Cn1c(N)c(C(=O)NCc2cccs2)c2nc3ccccc3nc21`, for which the inhibition is 51.3% (active). Consider `CC1Cc2ccccc2N1S(=O)(=O)c1c(N)n(C)c(=O)n(C)c1=O` (configuration not stated), for which the inhibition was 0.15%. Consider `CN(C(=O)Nc1ccc(Cl)cc1)n1cnc2ccccc2c1=O`, for which the inhibition is -48.7%. The same measure for `CSc1ncnc2c1ncn2CCCNCC1CCCCC1`: 10.9%. Take `COc1cccc(CNc2nc(NCc3cccs3)nc3ccsc23)c1`: the inhibition is 57.2% (active).

For the compound `C/C(CC(=O)NCc1ccc(Cl)cc1)=N\NC(=O)COc1ccc(C)cc1Br`, the inhibition was -10.5%. Consider `COC(=O)Cc1cc(=O)oc2c(C)c(O)ccc12`, for which the inhibition is 11.1%. With `CCSc1nsc(NC(=O)Nc2cccc(C(C)=O)c2)n1`, the inhibition is 67.1% (active). The same measure for `CN(CC(=O)NCc1ccncc1)S(=O)(=O)c1ccc(Br)cc1`: 0.22%; for `Cc1ccc(S(=O)(=O)N(C)CC(=O)OCC(=O)Nc2ccccc2)cc1`: -10.3%. In the case of `Cc1cccc(CC(=O)N2CCN=C2SCc2ccc([N+](=O)[O-])cc2)c1` it was -7.77%. As for `CCN(CCCNC(=O)C1CCN(S(=O)(=O)c2cnc[nH]2)CC1)c1ccccc1`, the inhibition is -0.34%.

As to `COc1ccc(-c2c(C)cc3oc(=O)cc(-c4ccccc4)c3c2C)cc1F`, the inhibition was -22%. As to `CCn1c(Cc2ccc(OC)cc2)nnc1SCC(=O)Nc1ccc(N2CCOCC2)cc1`, the inhibition was 4.48%.

On to `Cc1ccc(CNC(=O)C2(C(F)(F)F)C/C(=C\Cc3ccccc3)CCCO2)o1` (configuration not stated), for which the inhibition is 6.34%. For the compound `Cc1cc(Cl)c(S(=O)(=O)N(C)C)cc1OCC(N)=O`, the inhibition is 0.31%. The same measure for `CCOC(=O)N1CCN(Cc2nc3ccc([N+](=O)[O-])cc3c(=O)n2-c2cccc(OC)c2)CC1`: 5.96%; for `Cn1cc(/C=C/c2nc3ccccc3c(=O)n2-c2cccc([N+](=O)[O-])c2)c2ccccc21`: 53.2% (active). In the case of `CC1CC(C)CN(CCOc2cccc3ccccc23)C1` (configuration not stated) it was 6.96%. On to `Cc1cccc(C(=O)Nc2ccc3c(c2)C(=O)N(CC(C)C)C3=O)c1`, for which the inhibition is -12.3%.

As for `CC12CCC(=O)C=C1CCC1C2C(O)CC2(C)C1CCC2(O)C(O)CO` (configuration not stated), the inhibition was 1.9%. In the case of `Cc1ccccc1OCCC(=O)OCC(=O)NCCc1ccc(S(N)(=O)=O)cc1` it was 0.01%; in that of `Clc1cccc(N=C2NN=C(c3ccc4c(c3)OCCO4)CS2)c1`, 66.2% (active); in that of `NC(=O)c1cc(S(=O)(=O)N2CCCC2)ccc1OCc1ccc(F)cc1`, -16.9%. `O=C1c2ccccc2C(=O)N1CCC(c1ccccc1)c1ccco1` (configuration not stated): the inhibition was -65.2%. Take `COC(=O)c1sccc1NC(=O)CSc1ccccc1NS(=O)(=O)c1cc(Cl)ccc1Cl`: the inhibition was 51.4% (active). The same measure for `CCOc1ccc(NC(=O)C2CC(=O)N=C(N)S2)cc1` (configuration not stated): 15.3%; for `O=C1Cc2ccccc2Sc2ccc(Cl)cc21`: -41.4%; for `Cc1noc(C)c1COC(=O)COc1ccc(-c2ccccc2)cc1`: 4.68%. The same measure for `O=C(Cn1cnc2ccccc2c1=O)NCC1COc2ccccc2O1` (configuration not stated): -4.41%; for `CCC1(C)NC(=O)N(CC(=O)N2CCN(c3cccc(Cl)c3)CC2)C1=O` (configuration not stated): -0.65%. Regarding `CCCCC(NS(=O)(=O)c1ccc(C)cc1)C(=O)Oc1ccc2c3c(c(=O)oc2c1)CCC3` (configuration not stated), the inhibition is 69.9% (active). `NC(=O)NC(=O)C(OC(=O)CCNS(=O)(=O)c1ccccc1)c1ccccc1` (configuration not stated): the inhibition was 1.93%. In the case of `CCn1c(C(C)NC(=O)c2ccc(C)cc2)n[nH]c1=S` (configuration not stated), the inhibition is 21.8%. The same measure for `OCC[C@H]1C[C@H](O)[C@@H](O)[C@]2(CCCCO2)O1`: -23.7%; for `O=C(Cn1cnc2ccccc2c1=O)Nc1cccc(S(=O)(=O)N2CCCCC2)c1`: 6.2%. Regarding `COc1ccc(C2=NO[C@@H]3C(=O)N(Cc4ccccc4)C(=O)[C@H]23)cc1OC`, the inhibition is -14.4%. Take `Cc1ccc(Cc2c(-c3ccc(Cl)cc3)nc3c4ccccc4ccn23)cc1`: the inhibition was 4.34%. In the case of `Cc1nn(C(C)(C)C)c(OC(=O)CC(C)C)c1S(=O)(=O)c1ccccc1`, the inhibition is 12.4%. Turning to `COc1cc2c(cc1OC)C(C)N(S(=O)(=O)c1cnc(Cl)c(Cl)c1)CC2` (configuration not stated), the inhibition is 62.8% (active). As to `CCOC(=O)N1CCN(CC(=O)c2ccc3c(c2)CCN3)CC1`, the inhibition is 2.97%. Regarding `CC(=O)c1cc(CN2CCC(n3nccc3NC(=O)c3ccccc3Cl)CC2)cs1`, the inhibition is -6.73%. `CCC(Oc1ccccc1C)C(=O)Nc1ccc(S(=O)(=O)Nc2cc(C)on2)cc1` (configuration not stated): the inhibition is -0.38%.

Consider `CC(=O)c1cccc(NC(=O)C2CCN(C(=O)c3ccccc3Cl)CC2)c1`, for which the inhibition was 1.66%. `O=C1CSC(=S)N1c1ccc(O)cc1`: the inhibition is 50.1% (active). As for `CCOC(=O)C(=Cc1ccccc1)C(=O)c1ccccc1`, the inhibition was 55% (active). As to `Cc1cccc(N2CCN(S(=O)(=O)c3ccc(-c4cc(C)no4)s3)CC2C)c1` (configuration not stated), the inhibition was -15%. Consider `C#C[C@]1(O)CC[C@H]2[C@@H]3CCC4=CC(=O)CC[C@@H]4[C@H]3CC[C@@]21CC`, for which the inhibition is -7.9% and -4.22%.
